84 variants from a collection of fitness landscapes (doi:10.1016/j.celrep.2020.107928) can be followed below.

B1: Caulobacter ParB omega fusion; a variant is named by its letters at X, in order, B8GW30 (parent)
chain: MESVVVGEPGMSEGRRGLGRGLSALLGEVDAAPAQAPGEQLGGSREAPIEILQRNPDQPRRTFREEDLEDLSNSIREKGVLQPILVRPSPDTAGEYQIVAGERAWRAAQRAGLKTVPIMVRELDDLAVLEIGIIENVQRADLNVLEEALSYKVLMEKFERTQENIAQTIGKSXSHVANXMRLLXLPDEVQSYLVSGELTAXHARAIAAAADPVALAKQIIEGGLSVRETEALARKAPNLSAGKSKGGRPPRVKDTDTQALESDLSSVLGLDVSIDHRGSTGTLTITYATLEQLDDLCNRLTRGI

Whole data set: some 81,000 sequences, median “one-hybrid fitness for binding NBS DNA” near -0.1, cut for the highest 2% near 0.36. The list comes from a sample in which the highest values are over-represented; it also holds similar and randomly drawn sequences.

Variants of B1 are the subject of the assay. Put plainly: one-hybrid fitness for binding NBS DNA (the Noc-binding site; scaled: cognate 1, non-cognate 0); higher = stronger binding. The settings on record: with NBS DNA site. The essentials: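 Values were rescaled so that cognate is 1 and non-cognate is 0. Each is a fitness, the log change in a variant's read ratio to wild type from Illumina reads of plasmids before and after selection, with three replicate libraries pooled and variants under 10 reads dropped. Selection of the Caulobacter ParB libraries, four specificity codons randomised, used E. coli USO with a HIS3 reporter, site 19 bp from the promoter, on M9-minus-histidine with 0.1 mM IPTG and 5 mM 3-AT for 48 hours at 37°C.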
Take MIPG: the “one-hybrid fitness for binding NBS DNA” value is no more than 0.2. The figure for HFNT is no more than 0.2.

On to GLSP, for which the “one-hybrid fitness for binding NBS DNA” value is no more than 0.2.

Turning to RRCT, the “one-hybrid fitness for binding NBS DNA” value was 0.77. Consider RRNQ, for which the “one-hybrid fitness for binding NBS DNA” value was 0.313. In the case of RRDT, the “one-hybrid fitness for binding NBS DNA” value worked out at 0.755. The figure for RRSQ is 0.284; for RRNT it is 0.785. As to RPDT, the “one-hybrid fitness for binding NBS DNA” value was no more than 0.2. The figure for RRNK is 0.274; for RRSC it is 0.291; for RACT it is 0.334. The figure for RRST is 0.776; for RFCT it is no more than 0.2; for KAAL it is no more than 0.2. The figure for VLTL is no more than 0.2; for LFQI it is no more than 0.2; for MRVN it is no more than 0.2.

PPII: the “one-hybrid fitness for binding NBS DNA” value is no more than 0.2.

On to YTPG, for which the “one-hybrid fitness for binding NBS DNA” value was no more than 0.2. The figure for RTSS is 0.475; for RTNS it is 0.534.

As to RTND, the “one-hybrid fitness for binding NBS DNA” value was no more than 0.2. The figure for RTLD is no more than 0.2; for RTSN it is no more than 0.2.

Take RTHD: the “one-hybrid fitness for binding NBS DNA” value is no more than 0.2.

As for RTHH, the “one-hybrid fitness for binding NBS DNA” value worked out at 0.262. The figure for RTLS is 0.381; for RTLN it is no more than 0.2; for RTDS it is 0.219.

On to RTHS, for which the “one-hybrid fitness for binding NBS DNA” value worked out at 0.54. The figure for RTSD is no more than 0.2; for HINT it is no more than 0.2. The figure for HQTT is no more than 0.2; for ITQC it is no more than 0.2; for IHSS it is no more than 0.2. The figure for SNIS is no more than 0.2; for KRCM it is no more than 0.2; for FKNS it is no more than 0.2. In the case of RTRN, the “one-hybrid fitness for binding NBS DNA” value was 0.277. Turning to RTIS, the “one-hybrid fitness for binding NBS DNA” value worked out at 0.34. Regarding RTRP, the “one-hybrid fitness for binding NBS DNA” value is no more than 0.2. The figure for RTYH is no more than 0.2; for RTDH it is no more than 0.2. In the case of RTYS, the “one-hybrid fitness for binding NBS DNA” value worked out at 0.491. Consider RTWS, for which the “one-hybrid fitness for binding NBS DNA” value stood at 0.349. The figure for RTRH is 0.536; for RTRS it is 0.651. The figure for IPNR is no more than 0.2; for PSAG it is no more than 0.2.

For DNSY, the “one-hybrid fitness for binding NBS DNA” value is no more than 0.2. The figure for AIGW is no more than 0.2. Regarding RVND, the “one-hybrid fitness for binding NBS DNA” value is no more than 0.2. The figure for RVDT is no more than 0.2; for RVNT it is 0.576. On to RVNP, for which the “one-hybrid fitness for binding NBS DNA” value was no more than 0.2. The figure for RVDR is 0.213; for RVNN it is no more than 0.2. The figure for RVDS is no more than 0.2; for RVNS it is 0.521; for RVNR it is 0.55. The figure for WHSS is no more than 0.2; for TLQF it is no more than 0.2; for SSCT it is no more than 0.2.

In the case of WSSA, the “one-hybrid fitness for binding NBS DNA” value was no more than 0.2.

On to LTMS, for which the “one-hybrid fitness for binding NBS DNA” value was no more than 0.2.

As to PEYD, the “one-hybrid fitness for binding NBS DNA” value was no more than 0.2. The figure for YDIF is no more than 0.2; for YRPY it is no more than 0.2; for RMKC it is 0.4.

With RKKC, the “one-hybrid fitness for binding NBS DNA” value stood at 0.391. Turning to RSKC, the “one-hybrid fitness for binding NBS DNA” value stood at 0.382. The figure for RPKC is no more than 0.2; for RMYC it is no more than 0.2. Take RSVC: the “one-hybrid fitness for binding NBS DNA” value was no more than 0.2. On to RSYC, for which the “one-hybrid fitness for binding NBS DNA” value was no more than 0.2. The figure for RMVC is no more than 0.2; for RLKC it is 0.335; for RCKC it is 0.37. The figure for RKPC is no more than 0.2; for RKVC it is no more than 0.2; for CIWR it is no more than 0.2. As for TVCY, the “one-hybrid fitness for binding NBS DNA” value was no more than 0.2. The figure for CPRV is no more than 0.2.
